Laboratory results from PubChem BioAssay AID1159580 (chemical genetic matrix, 2015).
The whole screen tested about 5,500 compounds, of which about 2,000 (36%) were called active. Not shown: some 18% with an inconclusive outcome. No stated cut-off is given here; in the data, active means normalized growth mostly below about 0.91 (no sharp cut-off); inconclusive means no clear call, values can overlap the other calls; inactive means mostly above about 0.92. The list shows a part of the results.

Assay: chemical genetic growth profiling, strain panel (AID 1159580);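 further: tested at 20 µM; growth read once vehicle control cultures reached saturation at 30 °C; 1 = growth at the plate median or of vehicle wells; lower values mean less growth of the strain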
Details: growth OD

Measured: normalized growth

CC(C(=O)O)c1ccc2c(c1)[nH]c1ccc(Cl)cc12 (configuration not stated)
inactive: S. cerevisiae deletion strains, locus YJR075W, strain HOC1, active compounds read low 1.01 | S. cerevisiae deletion strains, locus YKL009W, strain mrt4, active compounds read low 0.975 | S. cerevisiae deletion strains, locus YKL068W, active compounds read low 0.964 | S. cerevisiae deletion strains, locus YKL085W, strain MDH1 (second series), active compounds read low 0.95 | S. cerevisiae deletion strains, locus YKL085W, strain MDH1, active compounds read low 0.95 | S. cerevisiae deletion strains, locus YKL160W, strain elf1, active compounds read low 0.941 | S. cerevisiae deletion strains, locus YKL190W, strain CNB1, active compounds read low 1.01 | S. cerevisiae deletion strains, locus YKR001C, strain vps1, active compounds read low 0.937 | S. cerevisiae deletion strains, locus YKR026C, strain gcn3, active compounds read low 0.983 | S. cerevisiae deletion strains, locus YKR091W, strain srl3, active compounds read low 0.988 | S. cerevisiae deletion strains, locus YLL001W, strain dnm1, active compounds read low 1 | S. cerevisiae deletion strains, locus YLL026W, active compounds read low 0.978 | S. cerevisiae deletion strains, locus YLL041C, strain sdh2, active compounds read low 1 | S. cerevisiae deletion strains, locus YLR027C, strain aat2, active compounds read low 0.992 | S. cerevisiae deletion strains, locus YLR039C, strain RIC1, active compounds read low 0.977 | S. cerevisiae deletion strains, locus YLR058C, strain SHM2, active compounds read low 1 | S. cerevisiae deletion strains, locus YLR102C, strain apc9, active compounds read low 0.991 | S. cerevisiae deletion strains, locus YLR221C, strain rsa3, active compounds read low 0.986 | S. cerevisiae deletion strains, locus YLR258W, strain gsy2, active compounds read low 0.976 | S. cerevisiae deletion strains, locus YLR262C, strain YPT6 (second series), active compounds read low 0.94 | S. cerevisiae deletion strains, locus YLR262C, strain YPT6, active compounds read low 0.989 | S. cerevisiae deletion strains, locus YLR268W, strain sec22, active compounds read low 0.992 | S. cerevisiae deletion strains, locus YLR320W, strain mms22, active compounds read low 0.937 | S. cerevisiae deletion strains, locus YLR330W, strain CHS5, active compounds read low 0.998 | S. cerevisiae deletion strains, locus YLR342W, strain FKS1 (second series), active compounds read low 0.987 | S. cerevisiae deletion strains, locus YLR342W, strain FKS1, active compounds read low 0.966 | S. cerevisiae deletion strains, locus YLR357W, strain rsc2, active compounds read low 0.923 | S. cerevisiae deletion strains, locus YLR370C, strain arc18, active compounds read low 0.972 | S. cerevisiae deletion strains, locus YLR371W, strain rom2, active compounds read low 0.984 | S. cerevisiae deletion strains, locus YLR384C, strain iki3, active compounds read low 0.964 | S. cerevisiae deletion strains, locus YLR418C, strain cdc73, active compounds read low 0.962 | S. cerevisiae deletion strains, locus YML016C, strain PPZ1, active compounds read low 1.01 | S. cerevisiae deletion strains, locus YML032C, strain rad52, active compounds read low 0.965 | S. cerevisiae deletion strains, locus YML120C, strain ndi1, active compounds read low 0.985 | S. cerevisiae deletion strains, locus YML124C, strain tub3, active compounds read low 0.981 | S. cerevisiae deletion strains, locus YMR058W, strain fet3, active compounds read low 1 | S. cerevisiae deletion strains, locus YMR078C, strain ctf18, active compounds read low 0.983 | S. cerevisiae deletion strains, locus YMR125W, strain sto1, active compounds read low 0.969 | S. cerevisiae deletion strains, locus YMR129W, active compounds read low 0.995 | S. cerevisiae deletion strains, locus YMR205C, strain PFK2, active compounds read low 0.962 | S. cerevisiae deletion strains, locus YMR223W, strain ubp8, active compounds read low 0.975 | S. cerevisiae deletion strains, locus YMR231W, strain pep5, active compounds read low 0.957 | S. cerevisiae deletion strains, locus YMR263W, strain SAP30, active compounds read low 1.02 | S. cerevisiae deletion strains, locus YMR307W, strain GAS1, active compounds read low 0.996 | S. cerevisiae deletion strains, locus YNL067W, strain RPL9B, active compounds read low 1.03 | S. cerevisiae deletion strains, locus YNL071W, strain lat1, active compounds read low 0.982 | S. cerevisiae deletion strains, locus YNL128W, strain TEP1, active compounds read low 1 | S. cerevisiae deletion strains, locus YNL153C, strain GIM3, active compounds read low 1.03 | S. cerevisiae deletion strains, locus YNL209W, strain ssb2, active compounds read low 0.988 | S. cerevisiae deletion strains, locus YNL233W, strain BNI4, active compounds read low 1.02 | S. cerevisiae deletion strains, locus YNL248C, strain rpa49, active compounds read low 0.963 | S. cerevisiae deletion strains, locus YNL271C, strain bni1, active compounds read low 0.942 | S. cerevisiae deletion strains, locus YNL298W, strain CLA4, active compounds read low 0.91 | S. cerevisiae deletion strains, locus YNL307C, strain MCK1, active compounds read low 0.963 | S. cerevisiae deletion strains, locus YNL322C, strain KRE1, active compounds read low 1.01 | S. cerevisiae deletion strains, locus YNR049C, strain mso1, active compounds read low 0.988 | S. cerevisiae deletion strains, locus YNR052C, strain pop2, active compounds read low 0.97 | S. cerevisiae deletion strains, locus YOL006C, strain TOP1, active compounds read low 1.07 | S. cerevisiae deletion strains, locus YOL012C, strain htz1 0.756 | S. cerevisiae deletion strains, locus YOL147C, strain pex11, active compounds read low 0.974 | S. cerevisiae deletion strains, locus YOR001W, strain rrp6, active compounds read low 1 | S. cerevisiae deletion strains, locus YOR061W, strain CKA2, active compounds read low 1 | S. cerevisiae deletion strains, locus YOR069W, strain VPS5, active compounds read low 1.01 | S. cerevisiae deletion strains, locus YOR070C, strain gyp1, active compounds read low 0.981 | S. cerevisiae deletion strains, locus YOR080W, strain dia2, active compounds read low 1 | S. cerevisiae deletion strains, locus YOR083W, strain WHI5, active compounds read low 0.898 | S. cerevisiae deletion strains, locus YOR106W, strain vam3, active compounds read low 0.925 | S. cerevisiae deletion strains, locus YOR136W, strain idh2, active compounds read low 0.963 | S. cerevisiae deletion strains, locus YOR144C, strain elg1, active compounds read low 0.98 | S. cerevisiae deletion strains, locus YOR184W, strain ser1, active compounds read low 0.986 | S. cerevisiae deletion strains, locus YOR265W, strain rbl2, active compounds read low 0.993 | S. cerevisiae deletion strains, locus YOR270C, strain vph1, active compounds read low 0.999 | S. cerevisiae deletion strains, locus YOR290C, strain snf2, active compounds read low 0.95 | S. cerevisiae deletion strains, locus YOR316C, strain cot1, active compounds read low 0.989 | S. cerevisiae deletion strains, locus YPL051W, strain arl3, active compounds read low 0.953 | S. cerevisiae deletion strains, locus YPL055C, strain LGE1, active compounds read low 1.04 | S. cerevisiae deletion strains, locus YPL078C, strain atp4, active compounds read low 0.946 | S. cerevisiae deletion strains, locus YPL106C, strain sse1, active compounds read low 0.938 | S. cerevisiae deletion strains, locus YPL240C, strain hsp82, active compounds read low 1 | S. cerevisiae deletion strains, locus YPL241C, strain CIN2, active compounds read low 1.01 | S. cerevisiae deletion strains, locus YPR119W, strain clb2, active compounds read low 0.993 | S. cerevisiae deletion strains, locus YPR141C, strain kar3, active compounds read low 0.967 | S. cerevisiae deletion strains, locus YPR163C, strain tif3, active compounds read low 0.981 | S. cerevisiae deletion strains, locus YPR167C, strain met16, active compounds read low 0.995 | S. cerevisiae deletion strains, strain wtn01, active compounds read low 0.998 | S. cerevisiae strains, strain wild type, active compounds read low 0.995
active: S. cerevisiae deletion strains, locus YLR113W, strain HOG1, active compounds read low 0.248 | S. cerevisiae deletion strains, locus YNL183C, strain NPR1, active compounds read low 0.507 | S. cerevisiae deletion strains, locus YNL250W, strain rad50, active compounds read low 0.885 | S. cerevisiae deletion strains, locus YNL322C, strain KRE1 (second series), active compounds read low 0.895 | S. cerevisiae deletion strains, locus YOR231W, strain MKK1, active compounds read low 0.212 | S. cerevisiae deletion strains, locus YPL256C, strain CLN2, active compounds read low 0.238
